From PubChem BioAssay (NCI)
About 79,000 compounds went through this panel and 15% of them were active in at least one assay; those are over-represented in the sample as a whole. Calls of active or inactive are those of the source. Rule as the data show it: active = growth inhibition above about 70%; inactive = the rest.

Tests used:
[1] = NCI Yeast Anticancer Drug Screen. Data for the rad52 strain (AID 147);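 also: 0% = growth of vehicle-treated control cultures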; conditions: S. cerevisiae rad52 mutant growth inhibition, hits give high values
Procedure, shortened: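 Screen used a yeast mutant impaired in DNA repair. After compound exposure, growth was measured. Values reflect inhibition compared with vehicle-treated cells.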

[2] = NCI Yeast Anticancer Drug Screen. Data for the wt1 strain (AID 149);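 also: 0% = growth of vehicle-treated wt1 cultures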; conditions: S. cerevisiae wt1 strain (SPY 50644) growth inhibition, hits give high values
Procedure, shortened: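 The wt1 strain was treated with compounds, and growth was compared with vehicle-treated cultures to give inhibition.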

[3] = NCI Yeast Anticancer Drug Screen. Data for the rad50EPP+ strain (AID 151);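 also: 0% = growth of vehicle-treated control cultures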; conditions: S. cerevisiae rad50 mutant strain, hits give high values
Procedure, shortened: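 Exposing the rad50EPP+ strain to each compound, growth was compared with vehicle-only cultures to give inhibition.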

[4] = NCI Yeast Anticancer Drug Screen. Data for the mgt1 strain (AID 153); conditions: S. cerevisiae mgt1 mutant growth inhibition, hits give high values
Procedure, shortened: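 Genetically defined yeast (mgt1) treated with compound; inhibition of growth expressed against vehicle-treated controls.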

[5] = NCI Yeast Anticancer Drug Screen. Data for the rad50 strain (AID 155);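 also: 0% = growth of vehicle-only cultures of the same strain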; conditions: S. cerevisiae rad50 strain growth inhibition, hits give high values
Procedure, shortened: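 Cells are treated with compound, grown, and their growth is then scored against vehicle-only cultures of the same repair-deficient yeast strain.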

[6] = NCI Yeast Anticancer Drug Screen. Data for the mec2-1 strain (AID 157); conditions: S. cerevisiae mec2-1 strain, hits give high values
Procedure, shortened: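 Readout is yeast growth inhibition, normalised to vehicle-treated controls, in the mec2-1 strain exposed to compound.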

[7] = NCI Yeast Anticancer Drug Screen. Data for the sgs1 mgt1 strain (AID 161);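 also: 0% = growth of cultures given vehicle only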; conditions: S. cerevisiae sgs1 mgt1 strain, hits give high values
Procedure, shortened: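 Growth of a repair-deficient yeast mutant was monitored after compound treatment and expressed as inhibition relative to vehicle-treated cultures.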

[8] = NCI Yeast Anticancer Drug Screen. Data for the CLN2oe strain (AID 163);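 also: 0% = growth of vehicle-only control cultures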; conditions: S. cerevisiae CLN2oe strain, hits give high values
Procedure, shortened: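 Values reflect how much compound exposure reduced yeast growth, referenced to vehicle-exposed cells. Assay organism is a strain with a defined genetic change affecting cell-cycle control.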

[9] = NCI Yeast Anticancer Drug Screen. Data for the cln2 rad14 strain (AID 165);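 also: 0% = growth equal to vehicle treated cultures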; conditions: S. cerevisiae cln2 rad14 strain, hits give high values
Procedure, shortened: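 Relative to vehicle controls, growth inhibition of compound-treated cln2 rad14 yeast was recorded.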

[10] = NCI Yeast Anticancer Drug Screen. Data for the bub3 strain (AID 167); conditions: S. cerevisiae bub3 mutant strain, hits give high values
Procedure, shortened: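 Part of a panel of yeast mutants defective in DNA damage repair or cell cycle regulation. Each strain is grown with compound, and inhibition is calculated relative to solvent-treated cultures.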

[11] = NCI Yeast Anticancer Drug Screen. Data for the mlh1 strain (AID 171);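 also: 0% = growth of vehicle-treated control cultures of the same strain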; conditions: S. cerevisiae mlh1 strain growth inhibition, hits give high values
Procedure, shortened: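 Steps: expose the defined-mutant yeast strain to compound; expose a parallel culture to vehicle; measure growth; express compound effect as inhibition relative to the vehicle culture.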

[12] = NCI Yeast Anticancer Drug Screen. Data for the sgs1 strain (AID 173);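 also: 0% = growth of vehicle-only control cultures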; conditions: S. cerevisiae sgs1 mutant, hits give high values
Procedure, shortened: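 Treat defined-mutant yeast with compound; measure growth; calculate inhibition relative to vehicle-treated cells.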

[13] = NCI Yeast Anticancer Drug Screen. Data for the rad18 strain (AID 177); conditions: S. cerevisiae rad18 mutant growth inhibition, hits give high values
Procedure, shortened: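 A genetically defined yeast mutant impaired in DNA damage repair was treated with test compounds, then its growth was measured against cultures receiving vehicle alone.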

[14] = NCI Yeast Anticancer Drug Screen. Data for the wt2 strain (AID 169);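 also: 0% = growth of vehicle-treated yeast cultures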; conditions: S. cerevisiae wt2 strain growth inhibition, hits give high values
Procedure, shortened: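 Values express reduction in yeast growth under compound treatment, referenced to vehicle-treated cells.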

[15] = NCI Yeast Anticancer Drug Screen. Data for the mlh1 rad18 strain (AID 175); conditions: S. cerevisiae mlh1 rad18 strain growth inhibition, hits give high values
Procedure, shortened: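 Test agents were incubated with a yeast strain of defined genotype (DNA damage repair defect). Inhibition of growth was derived by comparison with vehicle-exposed cultures.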

[16] = at 5.0 µM (retest, dose inferred, filed as 0.5)
[17] = at 50.0 µM (retest, dose inferred, filed as 5.0)

Measured: growth inhibition

O=Nc1ccc(Nc2ccccc2)cc1
active: [1]; at 100.0 µM 96% | [2]; at 100.0 µM 97% | [3]; at 33.0 µM 97% | [3]; at 100.0 µM 96% | [4]; at 100.0 µM 97% | [5]; at 50.0 µM 88.8% | [5]; at 100.0 µM 95% | [6]; at 33.0 µM 84% | [6]; [17] 95% | [6]; at 50.0 µM 91% | [6]; at 100.0 µM 97% | [7]; at 50.0 µM 93.2% | [8]; at 33.0 µM 97% | [8]; at 100.0 µM 96% | [9]; at 50.0 µM 86.3% | [10]; at 33.0 µM 97% | [10]; [17] 91% | [10]; at 50.0 µM 90.5% | [10]; at 100.0 µM 97% | [11]; at 33.0 µM 83% | [11]; at 100.0 µM 96% | [12]; at 100.0 µM 97% | [13]; at 33.0 µM 77% | [13]; at 100.0 µM 96%
inactive: [1]; at 1.2 µM -40% | [1]; at 3.7 µM -58% | [1]; at 11.0 µM -71% | [1]; at 33.0 µM -11% | [2]; at 1.2 µM -33% | [2]; at 3.7 µM -26% | [2]; at 11.0 µM -13% | [2]; at 33.0 µM 28% | [3]; at 1.2 µM -14% | [3]; at 3.7 µM -10% | [3]; at 11.0 µM 29% | [4]; at 1.2 µM -50% | [4]; at 3.7 µM -60% | [4]; at 11.0 µM -32% | [4]; at 33.0 µM 63% | [5]; at 1.2 µM -41% | [5]; at 3.7 µM -45% | [5]; [16] 2% | [5]; at 11.0 µM -32% | [5]; at 33.0 µM 39% | [5]; [17] 30% | [6]; at 1.2 µM -33% | [6]; at 3.7 µM -38% | [6]; [16] -10% | [6]; at 11.0 µM -35% | [7]; [16] -5% | [7]; [17] 13% | [8]; at 1.2 µM -44% | [8]; at 3.7 µM -35% | [8]; at 11.0 µM -5% | [9]; [16] 29% | [9]; [17] 68% | [10]; at 1.2 µM -31% | [10]; at 3.7 µM -14% | [10]; [16] 4% | [10]; at 11.0 µM -16% | [11]; at 1.2 µM -42% | [11]; at 3.7 µM -36% | [11]; at 11.0 µM -26% | [12]; at 1.2 µM -40% | [12]; at 3.7 µM -42% | [12]; at 11.0 µM -28% | [12]; at 33.0 µM 55% | [13]; at 1.2 µM -33% | [13]; at 3.7 µM -24% | [13]; at 11.0 µM 9%

CN(C)CCNc1cccc2sc3ccc(O)cc3c(=O)c12
inactive: [1]; at 1.2 µM 0% | [1]; at 3.7 µM 1% | [1]; at 11.0 µM 10% | [1]; at 33.0 µM 20% | [1]; at 100.0 µM 43% | [2]; at 1.2 µM 1% | [2]; at 3.7 µM 6% | [2]; at 11.0 µM 3% | [2]; at 33.0 µM 4% | [2]; at 100.0 µM 6% | [3]; at 1.2 µM 2% | [3]; at 3.7 µM 11% | [3]; at 11.0 µM 15% | [3]; at 33.0 µM 26% | [3]; at 100.0 µM 33% | [4]; at 1.2 µM -1% | [4]; at 3.7 µM -5% | [4]; at 11.0 µM -3% | [4]; at 33.0 µM 0% | [4]; at 100.0 µM 6% | [5]; at 1.2 µM 4% | [5]; at 3.7 µM 6% | [5]; [16] 14% | [5]; at 11.0 µM 11% | [5]; at 33.0 µM 31% | [5]; at 100.0 µM 47% | [6]; at 1.2 µM 4% | [6]; at 3.7 µM 5% | [6]; [16] -1% | [6]; at 11.0 µM 8% | [6]; at 33.0 µM 9% | [6]; [17] 17% | [6]; at 50.0 µM 18.5% | [6]; at 100.0 µM 7% | [7]; [16] 1% | [7]; [17] 7% | [7]; at 50.0 µM 48.1% | [8]; at 1.2 µM -6% | [8]; at 3.7 µM -11% | [8]; at 11.0 µM -8% | [8]; at 33.0 µM -5% | [8]; at 100.0 µM 4% | [9]; [16] 3% | [9]; [17] 26% | [9]; at 50.0 µM 45.5% | [10]; at 1.2 µM 2% | [10]; at 3.7 µM -4% | [10]; [16] 1% | [10]; at 11.0 µM -1% | [10]; at 33.0 µM -2% | [10]; [17] 8% | [10]; at 50.0 µM 36.2% | [10]; at 100.0 µM -4% | [14]; at 1.2 µM 1% | [14]; at 3.7 µM -2% | [14]; at 11.0 µM 0% | [14]; at 33.0 µM 1% | [14]; at 100.0 µM 4% | [11]; at 1.2 µM 1% | [11]; at 3.7 µM 3% | [11]; at 11.0 µM 4% | [11]; at 33.0 µM 4% | [11]; at 100.0 µM 8% | [12]; at 1.2 µM -1% | [12]; at 3.7 µM -1% | [12]; at 11.0 µM 2% | [12]; at 33.0 µM 3% | [12]; at 100.0 µM 3% | [15]; [16] -3% | [15]; [17] 44% | [15]; at 50.0 µM 66.5% | [13]; at 1.2 µM -2% | [13]; at 3.7 µM -2% | [13]; at 11.0 µM -1% | [13]; at 33.0 µM 1% | [13]; at 100.0 µM 5%
active: [5]; [17] 90% | [5]; at 50.0 µM 87.8%
